PubChem BioAssay AID1159580 (chemical genetic matrix, 2015)
“And” between values parts separate entries of the source, which are not always exact repeats. Equal entries are not always repeated. The campaign covered roughly 5,500 compounds. About 2,000 (36%) were called active. Roughly 18% stayed inconclusive and do not appear here. No stated cut-off is given here; in the data, active means normalized growth mostly below about 0.91 (no sharp cut-off); inconclusive means no clear call, values can overlap the other calls; inactive means mostly above about 0.92. The list shows a part of the results.

Assay: chemical genetic growth profiling, strain panel (AID 1159580);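 further: tested at 20 µM; growth read once vehicle control cultures reached saturation at 30 °C; 1 = growth at the plate median or of vehicle wells; lower values mean less growth of the strain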
Settings: S. cerevisiae deletion strains, growth OD

Measured: normalized growth

CCn1cc(C(=O)O)c(=O)c2cc(F)c(N3CCNC(C)C3)c(F)c21 (centres undefined)
inactive: locus YAL013W, strain DEP1, active compounds read low 0.989 | locus YAL021C, strain ccr4, active compounds read low 0.957 | locus YAL026C, strain drs2, active compounds read low 0.974 | locus YAL030W, strain snc1, active compounds read low 0.988 | locus YAL040C, strain CLN3, active compounds read low 0.984 | locus YBL061C, strain skt5, active compounds read low 0.962 | locus YBR009C, strain hhf1, active compounds read low 1.01 | locus YBR021W, strain FUR4, active compounds read low 0.982 | locus YBR023C, strain chs3, active compounds read low 0.986 | locus YBR171W, strain sec66, active compounds read low 0.975 | locus YBR229C, strain ROT2, active compounds read low 1 | locus YBR231C, strain swc5, active compounds read low 0.997 | locus YBR279W, strain paf1, active compounds read low 0.975 | locus YCL011C, strain gbp2, active compounds read low 0.971 | locus YCL016C, strain dcc1, active compounds read low 0.958 | locus YCL029C, strain bik1, active compounds read low 0.979 | locus YCL061C, strain MRC1 (second series), active compounds read low 0.997 | locus YCL061C, strain MRC1, active compounds read low 0.993 | locus YCL069W, strain vba3, active compounds read low 0.975 | locus YCR088W, strain abp1, active compounds read low 0.964 | locus YDL005C, strain med2, active compounds read low 0.97 | locus YDL035C, strain GPR1, active compounds read low 0.978 | locus YDL040C, strain nat1, active compounds read low 0.981 | locus YDL074C, strain BRE1, active compounds read low 1.02 | locus YDL101C, strain DUN1, active compounds read low 0.995 | locus YDL134C, strain PPH21, active compounds read low 0.985 | locus YDL185W, strain tfp1, active compounds read low 0.963 | locus YDL192W, strain arf1, active compounds read low 0.992 | locus YDR001C, strain nth1, active compounds read low 0.974 | locus YDR069C, strain doa4, active compounds read low 0.989 | locus YDR101C, strain arx1, active compounds read low 0.988 | locus YDR137W, strain rgp1, active compounds read low 0.949 | locus YDR150W, strain NUM1, active compounds read low 0.996 | locus YDR159W, strain sac3, active compounds read low 0.949 | locus YDR162C, strain NBP2, active compounds read low 0.98 | locus YDR195W, strain ref2 0.997 | locus YDR297W, strain sur2, active compounds read low 0.978 | locus YDR318W, strain mcm21, active compounds read low 0.976 | locus YDR334W, strain swr1, active compounds read low 0.975 | locus YDR335W, strain msn5, active compounds read low 0.968 | locus YDR363W, strain ESC2, active compounds read low 1.01 | locus YDR388W, active compounds read low 0.995 | locus YDR392W, strain spt3, active compounds read low 0.842 | locus YDR502C, strain sam2, active compounds read low 0.986 | locus YEL003W, strain gim4, active compounds read low 0.982 | locus YEL037C, strain rad23, active compounds read low 0.974 | locus YEL061C, strain CIN8 (second series), active compounds read low 0.975 | locus YEL061C, strain CIN8, active compounds read low 1.01 | locus YER002W, strain NOP16, active compounds read low 0.987 | locus YER015W, strain faa2, active compounds read low 0.988 | locus YER016W, strain bim1, active compounds read low 0.948 | locus YER110C, active compounds read low 0.984 | locus YER111C, strain swi4, active compounds read low 0.964 | locus YER155C, strain BEM2 (second series), active compounds read low 0.945 | locus YER155C, strain BEM2, active compounds read low 0.993 | locus YER167W, strain BCK2, active compounds read low 0.971 | locus YFR010W, strain ubp6, active compounds read low 1 | locus YGL078C, strain dbp3, active compounds read low 0.988 | locus YGL086W, strain mad1, active compounds read low 0.995 | locus YGL167C, strain pmr1, active compounds read low 0.98 | locus YGL173C, strain kem1, active compounds read low 0.993 | locus YGL227W, strain vid30, active compounds read low 0.981 | locus YGL240W, strain doc1, active compounds read low 1.01 | locus YGL248W, strain PDE1, active compounds read low 1.01 | locus YGL253W, strain hxk2, active compounds read low 0.98 | locus YGR078C, strain PAC10, active compounds read low 1.04 and 1.02 | locus YGR135W, strain pre9, active compounds read low 0.953 | locus YGR252W, strain gcn5, active compounds read low 0.991 | locus YHR013C, strain ard1, active compounds read low 0.984 | locus YHR027C, strain rpn1, active compounds read low 1 | locus YHR030C, strain SLT2, active compounds read low 0.988 and 1.03 | locus YHR079C, strain IRE1 (second series), active compounds read low 0.985 | locus YHR079C, strain IRE1, active compounds read low 1.06 | locus YHR094C, strain hxt1, active compounds read low 0.993 | locus YHR129C, strain ARP1, active compounds read low 0.991 | locus YHR142W, strain chs7, active compounds read low 0.948 | locus YHR200W, strain rpn10, active compounds read low 0.982 | locus YIL066C, strain RNR3, active compounds read low 1.01 | locus YIL073C, strain SPO22, active compounds read low 0.867 | locus YIL125W, strain kgd1, active compounds read low 0.998 | locus YIR030C, strain dcg1, active compounds read low 0.98 | locus YJL092W, strain hpr5, active compounds read low 0.99 | locus YJL095W, strain BCK1 (second series), active compounds read low 0.968 | locus YJL095W, strain BCK1, active compounds read low 1.03 and 1.01 | locus YJL115W, strain asf1, active compounds read low 0.967 | locus YJL129C, strain trk1, active compounds read low 0.931 | locus YJL134W, strain LCB3, active compounds read low 0.987 | locus YJL154C, strain vps35, active compounds read low 0.967 | locus YJL164C, strain tpk1, active compounds read low 0.975 | locus YJL166W, strain qcr8, active compounds read low 0.998 | locus YJL168C, strain set2, active compounds read low 0.999 | locus YJL187C, strain SWE1 (second series), active compounds read low 1.02 | locus YJR043C, strain POL32, active compounds read low 1.01 | locus YJR066W, strain TOR1, active compounds read low 0.956
